In PubChem BioAssay (NCI):
Compounds without any hit were thinned out: in the full panel of roughly 83,000, 20% have a hit.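 Plates (96-well) were seeded with cells, treated with compound at one concentration, and incubated for 48 hours before percent growth was determined.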 Active and inactive are the calls of the source. The calls were made as follows: active = growth percent below 10; inactive = the rest.

What was measured:
Assay in all cases: NCI-60 one-dose screen, 48 h (100 = growth as untreated, 0 = no growth, -100 = all killed)
Conditions in all cases: 10 µM unless noted
[1] = tested on: DU-145 prostate
[2] = tested on: K-562 leukemia
[3] = tested on: MALME-3M melanoma
[4] = tested on: MDA-MB-231 breast
[5] = tested on: RXF 393 renal
[6] = tested on: SF-268 CNS
[7] = tested on: SF-295 CNS
[8] = tested on: SF-539 CNS
[9] = tested on: UACC-257 melanoma
[10] = tested on: M14 melanoma
[11] = tested on: HCT-15 colon
[12] = tested on: HT29 colon
[13] = tested on: SNB-75 CNS
[14] = tested on: SNB-19 CNS
[15] = tested on: U251 CNS
[16] = tested on: PC-3 prostate
[17] = tested on: SK-MEL-5 melanoma
[18] = tested on: UACC-62 melanoma
[19] = tested on: LOX IMVI melanoma
[20] = tested on: SK-MEL-28 melanoma

Measured: growth

COC(=O)[C@@]12CC[C@@H](C)[C@]3(C[C@@H](c4ccoc4)OC3=O)[C@H]1CC[C@@H]1O[C@@]12C
inactive: [1] 104% | [2] 113% | [3] 101% | [4] 108% | [5] 118% | [6] 95% | [7] 100% | [8] 105% | [9] 99.6% | [10] 99.8% | [11] 101% | [12] 107% | [13] 86% | [14] 102% | [15] 105% | [16] 95.2% | [17] 98.9% | [18] 95.1% | [19] 99.3%

COc1cc(/C=N/NC(=O)c2cnn3c2NC(c2ccccc2)C3)cc(OC)c1OC (stereo unspecified)
inactive: [1] 90.8% | [2] 31.6% | [3] 65.2% | [4] 67.1% | [5] 87.7% | [6] 81.4% | [7] 53.1% | [8] 68.1% | [9] 86.5% | [10] 50.3% | [11] 37.7% | [12] 20.5% | [13] 52.4% | [14] 66.2% | [15] 66.9% | [16] 56.2% | [17] 50.4% | [18] 57.4% | [19] 61.3% | [20] 70.4%

Cc1ccc(C)c2c1sc1nc3nc4sc5ccccc5n4c(=N)c3c(=O)n12
inactive: [1] 108% | [2] 132% | [3] 143% | [4] 93.5% | [5] 122% | [6] 95.6% | [7] 104% | [8] 101% | [9] 129% | [10] 94.8% | [11] 102% | [12] 104% | [13] 73.7% | [14] 89.4% | [15] 107% | [16] 71.5% | [17] 94.6% | [18] 120% | [19] 92.6% | [20] 110%

COc1ccc(/C=C2\Oc3cc(C)c(Cl)cc3C2=O)cc1OC
inactive: [1] 104% | [2] 86.6% | [3] 99.7% | [4] 102% | [5] 111% | [6] 102% | [7] 95.7% | [8] 92.7% | [9] 101% | [10] 96.3% | [11] 96.5% | [12] 109% | [13] 101% | [14] 98.4% | [15] 96.8% | [16] 101% | [17] 91.8% | [18] 87.3% | [19] 92.9% | [20] 114%

CCC(C)[C@H]1O[C@]2(CC[C@@H]1C)C[C@@H]1C[C@@H](C/C=C(\C)[C@@H](OC3C[C@H](OC)C(O[C@H]4C[C@H](OC)[C@@H](O)[C@H](C)O4)[C@H](C)O3)[C@@H](C)/C=C/C=C3\CO[C@@H]4[C@H](O)C(C)=C[C@@H](C(=O)O1)[C@]34O)O2 (stereo partly specified)
inactive: [1] 22.1% | [2] 14.1% | [6] 25.1% | [9] 47.3% | [14] 33.1% | [15] 31.5% | [18] 18.4%
active: [3] 0.803% | [4] -15.6% | [5] -23.1% | [7] -36.7% | [8] -15.4% | [10] -73.1% | [11] 8.26% | [12] 4.41% | [13] -0.276% | [16] 1.52% | [17] -85.4% | [19] -83.1%

CC(=O)OC[C@]1(C)C=C2C(=O)[C@](C)(O)C3(CC3)C(C)=C2[C@H]1OC(C)=O
inactive: [1] 16.7% | [2] 93.1% | [3] 111% | [4] 93.2% | [6] 69.4% | [7] 83% | [8] 95.2% | [9] 106% | [10] 88.2% | [11] 72.9% | [12] 69.9% | [13] 56.5% | [14] 83% | [15] 79.5% | [16] 88.1% | [17] 87.8% | [18] 103% | [19] 78.3% | [20] 109%
active: [5] 3.69%

COc1cc(-c2nc(SC(C)C)nc(Nc3cccc(C)c3)c2C#N)cc(OC)c1OC
inactive: [1] 109% | [2] 99.5% | [3] 108% | [4] 99.2% | [5] 127% | [6] 107% | [7] 101% | [8] 107% | [9] 98.9% | [10] 108% | [11] 103% | [12] 98.7% | [13] 109% | [14] 103% | [15] 106% | [16] 98.6% | [17] 102% | [18] 95.2% | [19] 97.2% | [20] 107%

COc1ccc(NS(=O)(=O)c2ccc(-c3cnc(C4CC4)o3)cc2)cc1
inactive: [1] 81.2% | [2] 22.8% | [3] 58.3% | [4] 69.7% | [5] 83.9% | [6] 73.2% | [7] 50% | [8] 65.2% | [9] 72.5% | [10] 40.9% | [11] 29.7% | [12] 19% | [13] 44.9% | [14] 67.8% | [15] 56.5% | [16] 67% | [17] 51.3% | [18] 49.4% | [19] 50.8% | [20] 66.3%

O=C1CCC(N2Cc3c(C#CCCCNC(=O)c4cc5c(o4)C(=O)c4ccccc4C5=O)cccc3C2=O)C(=O)N1 (stereo unspecified)
active: [1] -98.1% | [3] -97.6% | [4] -2.23% | [5] -15.4% | [6] -10.1% | [7] -87% | [8] -94.2% | [9] -79% | [10] -87.8% | [12] -15.4% | [13] -98.7% | [14] -8.73% | [15] -27.7% | [16] 4.79% | [17] -99.2% | [18] -84.4% | [19] -88.3% | [20] -22.9%
inactive: [2] 16.2% | [11] 76%

COc1cc(/C=C2\C(=O)N(c3c(Cl)cccc3Cl)c3ccccc32)cc(OC)c1O
active: [2] 8.62% | [7] 8.15% | [19] 2.06%
inactive: [1] 36.8% | [3] 133% | [4] 72.4% | [5] 90.4% | [6] 40.9% | [8] 45.1% | [9] 46.1% | [10] 39.2% | [11] 30.7% | [12] 22.6% | [13] 61.7% | [14] 52.4% | [15] 22.4% | [16] 15.2% | [17] 32.3% | [18] 47.5% | [20] 58.8%

Cc1ccc(C2SCC(=O)N2NC(=O)c2[nH]c3ccc(F)cc3c2-c2ccccc2)cc1 (stereo unspecified)
inactive: [1] 106% | [2] 75.8% | [3] 91.6% | [4] 86.4% | [5] 78.7% | [6] 93.4% | [7] 92.4% | [8] 97.6% | [9] 86.9% | [10] 109% | [11] 89.8% | [12] 74.4% | [13] 71.4% | [14] 88.5% | [15] 81% | [16] 59.9% | [17] 89.6% | [18] 78.1% | [19] 91.2% | [20] 97.5%

Cc1c(NCC(=O)Nc2nc3ccccc3[nH]2)c(=O)n(-c2ccccc2)n1C
inactive: [1] 112% | [2] 101% | [3] 98.4% | [4] 99.3% | [5] 102% | [6] 103% | [7] 109% | [8] 97.7% | [9] 94.4% | [10] 105% | [11] 94.5% | [12] 105% | [13] 94.3% | [14] 97% | [15] 96.7% | [16] 92.7% | [17] 100% | [18] 102% | [19] 97.1%

Cc1cc(=O)oc2c1ccc1oc(C(=O)c3ccccc3)c(C)c12
inactive: [1] 98.5% | [2] 49.2% | [3] 113% | [4] 76.3% | [5] 99.8% | [6] 122% | [7] 55.8% | [8] 92.5% | [9] 100% | [10] 77.2% | [11] 64% | [12] 51.8% | [13] 103% | [14] 103% | [15] 83.9% | [16] 86.4% | [17] 84.3% | [18] 80.8% | [19] 80.5%

COc1ccc(/C=C(\C#N)c2cc3ccccc3n2C)cc1
active: [1] 2.99% | [2] 7.26% | [5] -6.28% | [7] 9.9% | [8] -15.9% | [10] 6.61% | [12] 9.49% | [13] 1.11%
inactive: [3] 60.8% | [4] 31% | [6] 47.5% | [9] 72.6% | [11] 23.9% | [14] 32.8% | [15] 15.9% | [16] 38.8% | [17] 23.2% | [18] 38.3% | [19] 39.4% | [20] 62.1%

O=[N+]([O-])c1ccc2nc(N/N=C/c3ccc(O)cc3)sc2c1
inactive: [1] 60.1% | [2] 31.6% | [3] 65% | [4] 82.9% | [5] 103% | [6] 64.1% | [7] 86.7% | [8] 49.5% | [9] 66.6% | [10] 83% | [11] 53.4% | [12] 78% | [13] 73.7% | [14] 77.9% | [15] 45.9% | [16] 38.4% | [17] 58.1% | [18] 81.7% | [19] 49.7% | [20] 89%
